Bioassay records: PubChem BioAssay, several laboratories
Compounds with a hit are over-represented: about 27% of the library has one in this group of screens.
CYP2C9 inhib – blockers of cytochrome P450 2C9 activity – biochemical, luminescence, ADME assay, primary screen | P11712 | CYP2C9 Supersomes, luciferin-H conversion | inhibition, % at 5 µM | 96,000 tested, 20% active | AID 777, 2007;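 active = blocking of liver enzyme CYP2C9 beyond about 50% at 5 µM, limit read from the data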
Target sequence (P11712 whole entry, looked up): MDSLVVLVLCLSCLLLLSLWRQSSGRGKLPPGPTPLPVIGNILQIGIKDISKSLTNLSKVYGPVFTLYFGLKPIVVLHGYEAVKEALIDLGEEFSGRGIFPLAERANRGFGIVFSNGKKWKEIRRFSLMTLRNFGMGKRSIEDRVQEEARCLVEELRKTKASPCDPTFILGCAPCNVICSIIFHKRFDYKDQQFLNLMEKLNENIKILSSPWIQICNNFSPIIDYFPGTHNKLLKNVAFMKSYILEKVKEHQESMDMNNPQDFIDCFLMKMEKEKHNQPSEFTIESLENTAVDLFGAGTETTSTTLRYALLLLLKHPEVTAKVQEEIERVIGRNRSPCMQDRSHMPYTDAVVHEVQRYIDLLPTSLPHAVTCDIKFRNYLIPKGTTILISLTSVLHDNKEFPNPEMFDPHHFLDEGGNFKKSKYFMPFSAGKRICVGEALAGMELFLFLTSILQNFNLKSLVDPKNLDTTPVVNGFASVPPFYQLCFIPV
CYP2C19 act – human CYP2C19 activators, primary screen, biochemical, luminescence | recombinant CYP2C19, luciferin-H EGE luminescence; stronger effect = higher value; 0 = fully inhibited enzyme, 1 = untreated enzyme | activation factor at 5 µM | 96,000 tested, under 10 active;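 active = activation factor of at least 2 at 5 µM in the primary screen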
CYP2C9 activ – human CYP2C9 activators, primary screen, biochemical, luminescence | activation factor at 5 µM | 96,000 tested, 1.4% active | recombinant CYP2C9, luciferin-H conversion; stronger effect = higher value; factor 1 = untreated enzyme, 0 = blocked | Cytochrome P450 2C9 (Homo sapiens), P11712;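 active = activation factor of 2 or more for CYP2C9 at a 5 µM dose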
CYP2C19 inh – blockers of cytochrome P450 2C19 activity – biochemical, luminescence, ADME assay, primary screen; CYP2C19 Supersomes, luciferin-H EGE luminescence, 30 min; inhibition, % at 5 µM; 96,000 tested, 21% active; AID 778, 2007;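 active = CYP2C19 inhibition above a set limit at 5 µM in the primary screen, cut at about 50% in these data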
Cav32 inh – Cav3.2 calcium influx blockers – cell-based, Fluo-4 calcium fluorescence, FDSS, MLSMR library, primary screen | Cav3.2-expressing cells; stronger effect = lower value | Voltage-dependent T-type calcium channel subunit alpha-1H (Homo sapiens), O95180 | B-score at 10 µM | 100,000 tested, 4% active;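 active = single-dose well whose peak fluorescence ratio is a statistical outlier from its plate by either plate-standardised score or position-corrected B-score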
A number is an active result; – = inactive; · = no result shown.

SMILES	CYP2C9 inhib	CYP2C19 act	CYP2C9 activ	CYP2C19 inh	Cav32 inh
COc1ccccc1N1CCN(S(=O)(=O)c2cccs2)CC1	83	–	–	–	–
CC(C)C(C)NC(=O)CSc1nc2scc(-c3ccco3)c2c(=O)n1-c1ccccc1 (configuration not stated)	–	–	–	–	-5.4
COc1ccc(S(=O)(=O)N2CCC(C(=O)N3CCCCCC3)CC2)cc1	–	–	2.5	84.6	–
Cc1cc(NC(=O)CN2CC(C)OC(C)C2)n(-c2nc3ccccc3s2)n1 (configuration not stated)	56	–	–	57	–
Cc1noc(C)c1C(c1ccccc1)c1ccccc1	76.2	–	–	94.4	–
CCCOc1ccc(CC(=O)NNC(=S)Nc2ccccc2)cc1Br	·	·	·	·	–
CC(C)(C)n1nnnc1C(c1cccc(C#N)c1)N1CCCc2ccccc21 (configuration not stated)	93.9	–	–	90.9	–
COc1ccc(C2C3C(=O)N(Cc4ccccc4)C(=O)C3ON2c2ccccc2)c(OC)c1OC (configuration not stated)	–	–	–	–	·
CC1CCc2c(C(=O)Oc3cccc(-n4cnnn4)c3)csc2C1 (configuration not stated)	–	–	–	–	–
O=C(Cc1cn2ccsc2n1)Nc1nc2c(s1)CN(Cc1ccccc1)CC2	–	–	–	–	–
CC1=CC(c2ccccc2)n2nc(N3C(=O)C4CC=CCC4C3=O)nc2N1 (configuration not stated)	–	–	–	–	–
O=C1c2cccc(Cl)c2C(=O)c2c1cccc2N1CCCC1	·	·	·	·	–
CCOC(=O)c1cc(-c2ccccc2)sc1NC(=O)CN1C(=O)NC(CC)(c2ccc(F)cc2)C1=O (configuration not stated)	–	–	–	–	–
O=c1c2cnn(-c3ccccc3)c2ncn1Cc1cccnc1	–	–	–	–	–
CC1CCN(c2nc3c(c(=O)[nH]c(=O)n3C)n2CCSc2nc3ccccc3o2)CC1	–	–	–	–	–
CS(=O)(=O)N1CCN(c2ccc(NC(=O)c3ccc(-c4ccc(Cl)cc4)o3)cc2)CC1	–	–	–	–	–
COc1ccc(N(CC(=O)NCc2cccs2)S(=O)(=O)c2c(C)n[nH]c2C)cc1	–	–	–	73	–
FC(F)(F)c1ccc(CSc2nccn2-c2ccccc2)cc1	88	–	–	82	–
O=C(Nc1ncnc2sc3c(c12)CCCCC3)c1ccc(F)cc1	–	–	–	–	–
CCC(=O)NC(Nc1cccc(C)n1)(C(F)(F)F)C(F)(F)F	–	–	–	–	–
CCOc1cccc(C2C(C(=O)c3ccc(C)o3)=C(O)C(=O)N2c2nccs2)c1 (configuration not stated)	–	–	–	–	–
O=C(Nc1ccc(NC(=S)NC(=O)c2ccccc2Cl)cc1)c1cccc(Cl)c1	·	·	·	·	–
NS(=O)(=O)c1ccc(CCNC(=O)C2CCCN(S(=O)(=O)c3cccnc3)C2)cc1 (configuration not stated)	–	–	–	–	–
O=[N+]([O-])c1ccc(O)c(-c2nc(-c3ccccc3)c(-c3cccs3)[nH]2)c1	92	–	–	–	–
COc1ccc(C2C(C(=O)N3CCCCC3)CCC(=O)N2c2cc(OC)c(OC)c(OC)c2)cc1 (configuration not stated)	·	·	·	·	–
SMILES	CYP2C9 inhib	CYP2C19 act	CYP2C9 activ	CYP2C19 inh	Cav32 inh
CC(Oc1ccc2c(-c3ccccc3)cc(=O)oc2c1)C(=O)O (configuration not stated)	74.1	–	–	–	–
CC12C=CC3(O1)C(C(=O)N(c1ccccc1)C3C(=O)NC1CCCC1)C2C(N)=O (configuration not stated)	·	·	·	·	–
O=C(CCSc1ccccc1)Nc1ccc(S(=O)(=O)N2CCOCC2)cc1	85	–	–	55	–
COc1ccc(C2CC(=O)c3cnc(NC(=O)c4ccccc4OC)nc3C2)c(OC)c1 (configuration not stated)	·	·	·	·	–
O/N=C/c1cccn1-c1ccc(O)cc1	–	–	3	–	–
Cc1c(O)ccc(/C(Cc2ccc3ccccc3n2)=N\O)c1O	88.5	–	–	66.5	-4.79
CCC(C)C(NC(=O)C1CCC(C)CC1)C(=O)Nc1cc(OC)ccc1OC (configuration not stated)	69.0	–	–	–	–
CCN=C(NCC)SC1CC(=O)N(c2ccccc2)C1=O (configuration not stated)	–	–	–	88	–
COc1ccc2nc(N3CCC(O)CC3)c(C#N)cc2c1	–	–	–	63	–
CCn1c(SCC(N)=O)nc2sc3c(c2c1=O)CCCC3	55.3	–	–	–	–
COc1ccccc1-n1nnnc1SCc1cc2c(cc1Br)OCO2	55	–	–	–	–
Cc1csc(SCc2nc3sc4c(c3c(=O)[nH]2)CCC4)n1	·	·	·	·	–
O=C(Cn1ccc2ccccc2c1=O)N1CCN(c2cccc(Cl)c2)CC1	–	–	–	–	–
COc1ccc(N(CC(=O)NC2CCCC2)S(=O)(=O)c2c(C)[nH]c(=O)[nH]c2=O)cc1	–	–	–	–	–
CC1(C)CC2(CC(C)(C)NC(=O)N2)NC(=O)N1	–	–	–	–	·
CCCC(=O)O[C@@H]1C[C@@H](C)N(C(=O)c2ccccc2)c2ccc(C)cc21	–	–	–	–	-4.1
COC(=O)[C@H](Cc1ccccc1)NC(=O)NCC1CCCO1 (some centres not stated)	–	–	–	–	–
Cc1sc2nc(CN3CCOCC3)nc(NS(=O)(=O)c3ccccc3)c2c1C	–	–	–	–	–
COc1ccc(C2CC3CC(c4ccccc4)N2O3)cc1 (configuration not stated)	–	–	–	90.6	–
CC(=O)c1cccc(-n2nnnc2SCC(=O)N2CCCC2)c1	–	–	–	–	–
Cc1ccccc1OCC(=O)N/N=C/c1ccc(Sc2nc3ccccc3s2)o1	83.0	–	–	74.1	-6.85
COC(=O)c1cc(COc2ccc3c4c(c(=O)oc3c2)CCC4)c(C)o1	–	–	–	–	·
COc1ccccc1N1CCN(C(=O)CN(c2cc(C)cc(C)c2)S(C)(=O)=O)CC1	–	–	–	–	–
Cc1ccc(S(=O)(=O)N(CC(=O)NCCC2=CCCCC2)Cc2ccccc2)cc1	56.7	–	–	–	–
COc1ccc(OC)c(-n2nnnc2SCC(=O)Nc2ccc(C(=O)N3CCCCC3)cc2)c1	67.1	–	–	78.1	–
COc1ccc(N(CC(=O)NCc2ccco2)S(=O)(=O)c2ccc(OC)c(OC)c2)cc1	–	–	–	100	–
CC1Cc2ccccc2N1C(=O)CSc1nnc(-c2ccc(S(=O)(=O)N3CCCC3)cc2)o1 (configuration not stated)	88	–	–	66	–
CC(C)C(NC(=O)CN1C(=O)c2ccccc2S1(=O)=O)C(C)C	–	–	–	–	–
